Out of some 2,200 compounds screened, about 530 (24%) were called active.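 How the source made its calls: active means inhibition above a set limit at one or more concentrations of the dose series; inactive means inhibition under that limit at every dose.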 These entries were drawn from the full list. Entries with a potency or affinity are not part of this list.
Experiment: S. Typhimurium nonspecific reporter signal inhibition – Salmonella Typhimurium, GFP fluorescence, counter-screen for PhoP regulon inhibitor project, dose response (AID 2401);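 further: S. typhimurium with Mg-insensitive nmpC-GFP reporter grown at 10 µM Mg2+; drop in reporter fluorescence reflects general culture growth inhibition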
Details: 4 h; series mostly up to 150 µM; inhibition: at the top concentration

SMILES | inhibition
Cc1cccc(-n2c(N)cc(=O)[nH]c2=S)c1C | 25.7% (inactive)
Oc1cccc2ccc[n+](CC(O)Cn3c4ccccc4c4ccccc43)c12 (configuration not stated) | -8.84% (inactive)
OCCN(CCO)CC(O)Cn1c2ccccc2c2ccccc21 (configuration not stated) | -5.12% (inactive)
Cc1cc(C)c(C#N)c(SCc2cn3ccccc3n2)n1 | 1.99% (inactive)
CCCCNC(=O)Oc1cccc(N2CCCC2=O)c1 | 31.2% (inactive)
COc1ccc(Cl)cc1C(=O)CSc1nc(N)cc(N)n1 | -10.7% (inactive)
COc1ccccc1N1CCN(C/C(O)=C(\C#N)c2nc(-c3ccccc3)cs2)CC1 | 34% (inactive)
Cc1nc(-c2ccccc2)cc(=O)[nH]1 | -19.9% (inactive)
Cn1c(NCc2ccccc2O)nc2ccccc21 | -7.98% (inactive)
CC(CCc1ccccc1)NC(=O)c1ccccc1 (configuration not stated) | -8.81% (inactive)
COCC(=O)N=Nc1c(O)[nH]c2ccccc12 | -11.6% (inactive)
C/C(=N\NC(=S)Nc1ccc(F)cc1)c1ccc2c(c1)OCCO2 | -15.3% (inactive)
Nc1nonc1-n1nnc(C(=O)N/N=C/c2ccc(Br)cc2)c1CSC1=NCCS1 | 5.01% (inactive)
Nc1nonc1C(=O)NCCN=Cc1cc(Cc2ccccc2)cc(Br)c1O | 22.3% (inactive)
COc1cccc(C=NCCNC(=O)c2nonc2N)c1O | 6.54% (inactive)
COC(=O)Cc1c(C)nc2nc(NCc3ccc(Cl)cc3)[nH]n2c1=O | 10.4% (inactive)
CC(C)CNC(=S)NC1CCCC1 | -23.4% (inactive)
O=C(OCC(=O)c1ccccc1Cl)c1cnccn1 | -6.43% (inactive)
Cc1ccc(C(=O)C2COC(=O)C2)cc1 (configuration not stated) | 34.6% (inactive)
COc1ccc(S(=O)(=O)N2CCN(C(=O)c3c(C)nn(-c4ccccc4)c3Cl)CC2)cc1 | -2.31% (inactive)
COc1ccccc1CC(=O)N1CCN(c2ccccn2)CC1 | -17.2% (inactive)
COc1ccc(-n2c(C)cc(C(=O)Cn3nc(C(=O)O)c4ccccc4c3=O)c2C)cc1 | 4.51% (inactive)
O=C(CN1CCCCC1)Nc1cccc2c1OCO2 | -1.21% (inactive)
COc1ccccc1NS(=O)(=O)c1cc(NC(=S)Nc2cc(C)cc(C)c2)ccc1Cl | -3.8% (inactive)
COCCCNc1ccnc2c(Cl)cccc12 | 21.8% (inactive)
CN(CC(=O)NCc1cccc(F)c1)C(=O)c1ccco1 | -15.9% (inactive)

SMILES | inhibition
O=S(=O)(Nc1cc(Sc2cccc3cccnc23)c(O)c2ccccc12)c1ccc(F)cc1 | 8.76% (inactive)
O=C(c1ccco1)N1CCN(c2ncnc3c2[nH]c2ccccc23)CC1 | 16.8% (inactive)
COC(=O)c1ccc(Sc2ccccc2NS(=O)(=O)c2ccc(C)cc2)nc1 | -13.9% (inactive)
CC(=O)Nc1cccc(-c2csc(Nc3cccc(C)n3)n2)c1 | -14.5% (inactive)
Cc1ccc(-n2c(C)cc(C3=NNC(=NC4CC4)SC3)c2C)cc1C | -9.06% (inactive)
COc1ccc(NC(=O)c2sccc2SCC#N)cc1 | -16.1% (inactive)
CCOC(=O)CN1C(=O)C(C)(C)Oc2ccc(C(=O)Nc3ccccc3OC)cc21 | -23.6% (inactive)
C=CCSC1=Nc2sccc2C2=NC(=O)CN12 | -27.7% (inactive)
Cc1ccn2cc(CSc3ccccc3N)nc2c1 | -24.9% (inactive)
COc1cccc(N=Cc2c[nH][nH]c2=O)c1 | 3.08% (inactive)
CO/N=C\CC(=O)Nc1ccc(F)cc1 | -33.4% (inactive)
COc1ccccc1N1CCN(C(=O)CSc2nc3ccccc3o2)CC1 | -12.1% (inactive)
CCC(C)NC(=O)c1ccccc1NC(=O)C(C)N(c1ccccc1)S(C)(=O)=O (configuration not stated) | -16.5% (inactive)
FC(F)(F)COc1nc(OCC(F)(F)F)nc(N2CCN(c3ccccc3)CC2)n1 | -20.4% (inactive)
CC(=O)Nc1nc2nc(-c3ccccc3)cc(-c3ccccc3)n2n1 | 3.38% (inactive)
Cc1cccc(Sc2c([N+](=O)[O-])ncn2C)c1 | 14.8% (inactive)
S=C(NCc1cccnc1)Nc1ccc(Cl)c(Cl)c1 | 18.6% (inactive)
Cn1ccnc1C(O)c1ccc(OCc2ccccc2)cc1 (configuration not stated) | 6.64% (inactive)
O=C(c1cnsn1)N1CCN(c2ccccc2)CC1 | -32.8% (inactive)
O=C(Nc1ccc(F)cc1)c1ccccc1F | -15.6% (inactive)
CC(C)(C)NS(=O)(=O)c1ccc(CCC(=O)N2CCOCC2)cc1 | -24.9% (inactive)
O=c1ccc2ccc(Oc3ccc([N+](=O)[O-])cc3[N+](=O)[O-])cc2o1 | -5.81% (inactive)
O=[N+]([O-])c1ccc(-n2nnnc2-c2ccccc2)c([N+](=O)[O-])c1 | 24.5% (inactive)
O=C(Nc1ccccc1)Oc1ccc[nH]c1=O | 17.1% (inactive)
Cc1ccc(N)cc1-n1c(C)ccc1C | 7.88% (inactive)
O=C(CC(NS(=O)(=O)c1ccc(Cl)cc1)c1ccco1)N1CCc2ccccc21 (configuration not stated) | -10.5% (inactive)

SMILES | inhibition
CC1CCN(C(=O)c2ccc3c(c2NCCO)C(=O)c2ccccc2C3=O)CC1 | 6.14% (inactive)
CC(=O)Cn1cnc2sc(-c3ccccc3)cc2c1=O | -20.4% (inactive)
COCCn1cc(C(=O)N2CCC(C)CC2)c2c3ccccc3n(C)c2c1=O | -24.8% (inactive)
Oc1ccccc1-c1nc(/C=C/c2ccccc2)nn1-c1ccccc1 | -15.6% (inactive)
Cc1ccc(Cn2cnc3ccccc32)cc1 | -24.4% (inactive)
O=C(NCCCc1ccccc1)Nc1cccc(Cl)c1 | -6.65% (inactive)
COc1cc(NC(=O)Nc2cccc(Cl)c2)c(OC)cc1NC(=O)CN1CCCCC1 | 1.04% (inactive)
CCCOc1ccc(C(=O)C(CCC(CNCC)C(=O)c2ccc(OCCC)cc2)CNCC)cc1 (configuration not stated) | 11.4% (inactive)
CCOC(=O)c1ccc2c(c1)C(=O)N(C1CCCCC1)C2=O | -9.18% (inactive)
O=C1c2ccccc2C(=O)N1CCc1csc(-c2cccc(Cl)c2)n1 | -25.4% (inactive)
CC(=O)c1ccc(NC(=S)NC(NC(=O)c2ccco2)C(Cl)(Cl)Cl)cc1 (configuration not stated) | 26% (inactive)
O=[N+]([O-])c1cccc(CN(CCO)Cc2ccccc2)c1 | -14.6% (inactive)
Nc1nc(CSc2nc3ccccc3[nH]2)nc(N2CCOCC2)n1 | -10.8% (inactive)
COC(=O)c1ccc(C(=O)OC)c(NC(=O)COc2ccccc2OC)c1 | -16.4% (inactive)
CCN(CC)c1ccc(S(=O)(=O)Nc2cc(Cl)ccc2Cl)cc1NC(=S)NC(=O)C1CCCC1 | -23.8% (inactive)
O=C1/C(=C/c2ccccc2)NC(=S)N1C(c1ccccc1)c1ccccc1 | -5.32% (inactive)
CCN(CC)S(=O)(=O)c1cccc(NC(=O)Nc2cccc(C(F)(F)F)c2)c1 | -36.2% (inactive)
Fc1cc(Br)ccc1NC(=S)Nc1ccccc1 | -47.3% (inactive)
Nc1ccc2c(c1)C(=O)N(CC1CCCO1)C2=O (configuration not stated) | 4.4% (inactive)
Cc1cccc(C(=O)O/N=C2\CCSc3ccc(C)cc32)c1 | -18.9% (inactive)
CCOC(=O)c1cnc2ccc(OC)cc2c1Nc1ccc2c(c1)OCCO2 | -24.2% (inactive)
Cc1cccc(C)c1OCC(=O)Nn1c(COc2ccccc2)nc2ccccc2c1=O | -32.7% (inactive)
COc1ccccc1-n1c(SCc2cc(=O)oc3cc(O)ccc23)nc2ccccc2c1=O | 1.45% (inactive)
COc1cccc(/C=N/n2c(C)nc3ccccc3c2=O)c1O | -21.2% (inactive)
Cn1c(COc2ccccc2)nnc1SCc1nc2ccccc2[nH]1 | -16.3% (inactive)

Source: PubChem BioAssay AID2401 (Southern Research Specialized Biocontainment Screening …, 2010)
